From PubChem BioAssay (NCATS)
Inconclusive results are not listed. The source made the active and inactive calls. Calls come from the whole dose curve; as a rule, active = well fitted inhibition curve with a large enough effect; inconclusive = small, poorly fitted or top-dose-only effect; inactive = flat fitted curve, though single readings scatter.

Key:
Assay in all cases: qHTS profiling for inhibitors of Plasmodium falciparum proliferation (AID 504749); note: nearly all actives have a fitted effect of over 60% in size
Details in all cases: P. falciparum in erythrocytes, SYBR Green DNA, 72 h; series mostly up to 28.7 µM
CP252 = tested on: CP252
How it was run: (§1)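 Readout was DNA-dye fluorescence from lysed cultures, ex 485/em 535 nm. Parasitized red cells had grown 72 h with compound; data scaled between 0.29 uM artemisinin and DMSO wells and corrected using vehicle-only plates.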

CP256 = tested on: CP256
How it was run: as §1

CP260 = tested on: CP260
How it was run: as §1

CP265 = tested on: CP265
How it was run: as §1

CP266 = tested on: CP266
How it was run: as §1

CP268 = tested on: CP268
How it was run: as §1

CP269 = tested on: CP269
How it was run: as §1

CP286 = tested on: CP286
How it was run: as §1

CP291 = tested on: CP291
How it was run: as §1

CP297 = tested on: CP297
How it was run: as §1

CP305 = tested on: CP305
How it was run: as §1

CP325 = tested on: CP325
How it was run: as §1

CP329 = tested on: CP329
How it was run: as §1

DFO2036 = tested on: DFO2036
How it was run: as §1

DIV14 = tested on: DIV14
How it was run: as §1

DIV17 = tested on: DIV17
How it was run: as §1

DIV30 = tested on: DIV30
How it was run: as §1

Dd2 = tested on: Dd2
How it was run: as §1

ECU = tested on: ECU
How it was run: as §1

FAB9 = tested on: FAB9
How it was run: as §1

GB4 = tested on: GB4
How it was run: as §1

HB3 = tested on: HB3
How it was run: as §1

ICS = tested on: ICS
How it was run: as §1

JCK = tested on: JCK
How it was run: as §1

N140 = tested on: N140
How it was run: as §1

P93_24 = tested on: P93_24
How it was run: as §1

P94_40 = tested on: P94_40
How it was run: as §1

PAD = tested on: PAD
How it was run: as §1

PC15 = tested on: PC15
How it was run: as §1

PC26 = tested on: PC26
How it was run: as §1

PC49 = tested on: PC49
How it was run: as §1

SC27B = tested on: SC27B
How it was run: as §1

TAB109 = tested on: TAB109
How it was run: as §1

TAB113 = tested on: TAB113
How it was run: as §1

TAB165 = tested on: TAB165
How it was run: as §1

W2 = tested on: W2
How it was run: as §1

Measured: Potency

Cc1onc(-c2c(F)cccc2Cl)c1C(=O)N[C@@H]1C(=O)N2[C@H]1SC(C)(C)[C@H]2C(=O)O
inactive: all assays above
